Assay [1] can be described thus: qHTS assay to identify small molecule agonists of the constitutive androstane receptor (CAR) signaling pathway - cell viability counter screen (AID 1224836). Also: nearly all actives have a fitted effect of over 45% in size. Summed up: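 Cells were seeded and incubated 4 hrs. Compounds were added across 15 concentrations together with PK11195 at 0.75 uM final. Plates were incubated 23 hrs at 37 C. CellTiter-Fluor was added and fluorescence measured.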
On the technique in general: Quantitative high-throughput screening tests each substance at several concentrations.

Assay [2] in a line: qHTS assay to identify small molecule antagonists of the constitutive androstane receptor (CAR) signaling pathway - cell viability counter screen (AID 1224837). Also: nearly all actives have a fitted effect of over 45% in size. Summed up:
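HepG2-CYP2B6-hCAR cells, 2500/well, 4 hr pre-incubation; compound titration, 15 conc.; CITCO 50 nM final; 23 hr, 37 C/5% CO2; CellTiter-Fluor, fluorescence intensity.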

A short description of assay [3]: qHTS assay to identify small molecule antagonists of the estrogen related receptor signaling pathway with the pleiotropic PPARgamma coactivator (PGC) from Tox21 10K library - cell viability counter screen (AID 1224840; active = well fitted cell-killing curve with a large enough effect in the repeat runs, not every such curve was filed as active; also: nearly all actives have a fitted effect of over 40% in size). In a few lines:
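PGC/ERR cells, 2,000/well; 6 h pre-incubation 37 C/5% CO2; cpd in DMSO via pin tool; 17.5 h 37 C; CellTiter-Fluor, 30 min; fluorescence.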

Assay [4] is described as follows: qHTS assay to identify small molecule agonists of the estrogen related receptor signaling pathway with the pleiotropic PPARgamma coactivator (PGC) from Tox21 10K library (AID 1224842). Also: nearly all actives have a fitted effect of over 15% in size. Summed up: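 Luminescence from One-Glo (30 min, room temperature) measured after PGC/ERR cells had 18 h at 37 C with pinned compound (23 nL in DMSO). Cells had been seeded at 2,000 per well and pre-incubated 6 h.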

For assay [5], the target named is Thyrotropin receptor (Homo sapiens) (UniProt P16473). Kind of assay: qHTS assay to identify small molecule agonists of the thyroid stimulating hormone receptor (TSHR) signaling pathway (AID 1224843; calls by dose curve; also: nearly all actives have a fitted effect of over 45% in size). Summed up: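 Screening of the Tox21 10K collection used HEK293 cells engineered with TSHR at 800 cells per well. After a 30-min room-temperature compound exposure, HTRF cAMP reagents were added and fluorescence recorded 1 h later.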
Chain of Thyrotropin receptor (Homo sapiens) (P16473 whole entry, looked up): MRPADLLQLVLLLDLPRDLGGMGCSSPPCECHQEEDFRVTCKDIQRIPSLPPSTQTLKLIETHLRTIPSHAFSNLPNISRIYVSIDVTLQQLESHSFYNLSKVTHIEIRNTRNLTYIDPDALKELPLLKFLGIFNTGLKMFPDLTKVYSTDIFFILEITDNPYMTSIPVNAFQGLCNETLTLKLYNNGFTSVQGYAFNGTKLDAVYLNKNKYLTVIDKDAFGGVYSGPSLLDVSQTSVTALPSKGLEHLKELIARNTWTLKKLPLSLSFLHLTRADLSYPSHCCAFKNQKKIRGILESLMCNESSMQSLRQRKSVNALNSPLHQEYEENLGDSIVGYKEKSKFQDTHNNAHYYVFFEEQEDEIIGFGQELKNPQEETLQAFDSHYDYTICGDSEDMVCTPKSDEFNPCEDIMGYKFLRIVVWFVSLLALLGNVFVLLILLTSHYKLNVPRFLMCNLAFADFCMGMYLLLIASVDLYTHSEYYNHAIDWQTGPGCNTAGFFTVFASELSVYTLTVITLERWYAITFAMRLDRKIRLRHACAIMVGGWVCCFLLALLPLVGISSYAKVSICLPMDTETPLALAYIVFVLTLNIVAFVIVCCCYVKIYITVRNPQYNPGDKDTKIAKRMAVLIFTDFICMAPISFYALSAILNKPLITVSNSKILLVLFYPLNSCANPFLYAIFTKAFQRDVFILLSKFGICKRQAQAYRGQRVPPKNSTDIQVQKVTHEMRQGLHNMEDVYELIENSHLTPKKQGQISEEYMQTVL

Assay [6] in a line: qHTS assay to identify small molecule agonists of the hypoxia (HIF-1) signaling pathway - cell viability counter screen (AID 1224844; calls by dose curve; also: nearly all actives have a fitted effect of over 50% in size). In a few lines: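 ME-180 HRE-bla cells, 2,000/well, 0.5% dialyzed FBS; 5 hr settle, 17 hr compound at 37C/5% CO2; CCF4-AM reporter read first, then CellTiter-Glo luminescence after 30 min RT.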
Assay [7] can be described thus: qHTS assay to identify small molecule agonists of H2AX (AID 1224845; active = well fitted activation curve with a large enough effect in the signal ratio in the repeat runs, not every such curve was filed as active; the % refers to the signal ratio). Summed up: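 Phospho-H2AX Ser139 measured by HTRF (ex 320 nm; em 665 and 620 nm) after 24 hr antibody incubation. Compounds, 15 concentrations, 0.76% DMSO, were applied to CHO-K1 cells for 3hr at 37C before lysis.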
The nature of assay [8]: qHTS assay to identify small molecule agonists of the hypoxia (HIF-1) signaling pathway (AID 1224846; active = well fitted activation curve with a large enough effect in the signal ratio in the repeat runs, not every such curve was filed as active; the % refers to the signal ratio). In a few lines:
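Cell line: CellSensor HRE-bla ME-180; 2,000 cells/well; 0.5% dialyzed FBS; 5 h preincubation; DMSO compound pin transfer; 17 h, 37C, 5% CO2; CCF4-AM added; bla FRET signal scored for activation.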

Assay [9] can be described thus: qHTS assay to identify small molecule agonists of H2AX - cell viability counter screen (AID 1224847; calls by dose curve; also: top concentration of the series differs between compounds; nearly all actives have a fitted effect of over 30% in size). In a few lines:
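Cytotoxicity counter screen in wild-type CHO-K1 cells: a 3 hr compound treatment at 37C across 15 concentrations, followed by CellTiter-Glo luminescence to gauge viable cells.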

Assay [10] is described as follows: qHTS assay to identify small molecule antagonists of the estrogen related receptor (ERR) signaling pathway from Tox21 library (AID 1224848). Also: nearly all actives have a fitted effect of over 50% in size. Also: potency is read from the fitted curve at half-maximal effect. In a few lines:
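Antagonist-mode screen of the Tox21 10K library in an NTP-provided ERR reporter cell line; 18 h compound exposure at 37 C, luminescence measured with ONE-Glo.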

Assay [11] is described as follows: qHTS assay to identify small molecule agonists of the estrogen related receptor (ERR) signaling pathway from Tox21 library (AID 1224849; calls by dose curve; also: nearly all actives have a fitted effect of over 15% in size). The settings on record: ERR reporter cell line, ONE-Glo luciferase, 18 h; at 92.4 µM (top of the series) unless noted. Summed up: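 ERR cells, 6 h pre-incubation 37 C/5% CO2; cpd in DMSO pinned; 18 h 37 C; ONE-Glo added, 30 min RT; luminescence read. Agonist mode, qHTS.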

Assay [12] is described as follows: qHTS RealTime-Glo MT Cell Viability Assay in HepG2 cells - 24 hour (AID 1224867). Also: nearly all actives have a fitted effect of over 50% in size. Summed up:
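HepG2 suspension premixed with RealTime-Glo reagents is plated at 600 cells per well and left 5 h at 37 C/5% CO2. Compounds in DMSO then go in, and bioluminescence reflecting viable cell number is recorded over 40 h.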

Assay [13] is described as follows: qHTS RealTime-Glo MT Cell Viability Assay in HEK293 cells - 32 hour (AID 1224868). Also: top concentration of the series differs between compounds; nearly all actives have a fitted effect of over 50% in size. Summed up:
(§1)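 Reads taken at 0, 8, 16, 24, 32 and 40 h from the same wells. HEK293 cells (600/well) carried RealTime-Glo reagents from seeding, with compound added after a 5 h settle at 37 C.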

Assay [14] is described as follows: A CellTox Green Cytotoxicity Assay to monitor cytotoxicity in HEK293 cells - 0 hour (AID 1224869). Also: nearly all actives have a fitted effect of over 50% in size. In a few lines: (§2)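 Nonlytic real-time cytotoxicity: HEK293 + CellTox Green reagent plated, 5 h preincubation, pintool compound addition (23 nL in DMSO), 37 C for 40 h, fluorescence measured at successive time points.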
The nature of assay [15]: qHTS RealTime-Glo MT Cell Viability Assay in HEK293 cells - 16 hour (AID 1224872). Summed up: as §1
A short description of assay [16]: qHTS assay to identify small molecule antagonists of the estrogen related receptor signaling pathway with the pleiotropic PPARgamma coactivator (PGC) from Tox21 10K library (AID 1224841; call rule not given here; also: potency is read from the fitted curve at half-maximal effect). In a few lines: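 PGC/ERR cell line, 2,000 cells/well; 6 h pre-incubation 37 C/5% CO2; compounds (DMSO) pinned in; 18 h, 37 C; One-Glo, 30 min RT; luminescence.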
Assay [17] in a line: A CellTox Green Cytotoxicity Assay to monitor cytotoxicity in HEK293 cells - 40 hour (AID 1224871). Also: nearly all actives have a fitted effect of over 45% in size. In a few lines: as §2
The nature of assay [18]: qHTS RealTime-Glo MT Cell Viability Assay in HepG2 cells - 40 hour (AID 1224870). Also: nearly all actives have a fitted effect of over 50% in size. Summed up:
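Real-time viability: cells seeded at 600 per well together with NanoLuc and cell-permeant prosubstrate, compounds added after 5 h incubation. Luminescence tracked at 0, 8, 16, 24, 32 and 40 h of exposure.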

SMILES strings stand for the structures. Values without a mark were called inactive. Results filed as inconclusive are left out. Activity calls are given as the source filed them. Unless noted, calls follow the shape of the dose curve; as a rule, active = well fitted curve in the direction sought with a large enough effect in the repeat runs; inconclusive = weak or mixed curves; inactive = no such curve, though single readings can be large; an effect the other way counts as inactive or inconclusive.
% is scaled to controls: 0 for no effect and ±100 for the full control effect.

For the compound `C=C/C=C/C=C/CCCCC`, the viability change, negative = cytotoxic in [1] is -0.14% [at 19 µM]; in [3] it was -9.87% [at 19 µM]. In addition, the activity change, negative = cytotoxicity was -1.33% [at 19 µM] in [2]; -12% [at 15.8 µM] in assay [6]; -1.43% [at 31.6 µM] in assay [9]; -0.964% [at 15.8 µM] in [12]; 13.8% [at 15.8 µM] in [15]. For the same compound, the figures for the activation in assay [4], in assay [5] and in [8] were 0.0738% [at 19 µM], -9.38% [at 19 µM] and 0.434% [at 15.8 µM], respectively. In addition, the activation (H2AX phosphorylation) in assay [7] is 0.418% [at 31.6 µM]. In addition, the activity, negative = inhibition in [10] is 3.04% [at 19 µM]. Also, in assay [11], the activity change, positive = activation was 1.56% [at 19 µM]. For the same compound, the activity change, negative = cytotoxic in assay [13] is 0.818% [at 15.8 µM]. In addition, the cytotoxicity in assay [14] is -0.619% [at 15.8 µM].
As for `CCCCCCCC(=O)OCC`, the Potency entry in assay [1], in [2], in assay [3], in assay [16], in assay [4] and in assay [5] was “inactive” each time. The Potency result in assay [6], in assay [7], in assay [9], in assay [10], in assay [12] and in assay [13] was “inactive” in each case. The Potency result in assay [14] and in [15] was “inactive” each time. Also, the compound was called inactive in [8]. In addition, in assay [11], the activity change, positive = activation is 0.783%.
As to `CCc1c(C(=O)O)c(=O)cnn1-c1ccc(Cl)cc1`, the Potency entry in [1], in assay [2], in [3], in assay [16], in [4] and in assay [5] was “inactive” in each case. In addition, the Potency entry in assay [7], in [9], in [10], in assay [12], in assay [14] and in assay [15] was “inactive” each time. Further, in assay [11], the activity change, positive = activation was 3.84%.
Regarding `CCC(C)C(=O)OC` (stereo unspecified), the Potency entry in assay [1], in [2], in assay [3], in assay [4], in [5] and in assay [6] was “inactive” in each case. For the same compound, the Potency result in assay [7], in assay [9], in [10], in assay [13], in assay [14] and in assay [17] was “inactive” each time. For the same compound, the Potency result in [15] was “inactive”. Further, in [11], the activity change, positive = activation is -4.99%.
With `O=C(NO)c1ccccc1`, the Potency result in assay [1], in [2], in [3], in assay [4], in [12] and in assay [14] was “inactive” each time. In addition, in [18], the Potency entry is “inactive”. Besides, the Potency in assay [16] was 18.4 µM (active); in [10], 23.2 µM (active). In assay [11], the activity change, positive = activation was -48.5%.
As to `O=S(=O)(O)c1cc(S(=O)(=O)O)c2ccc3c(S(=O)(=O)O)cc(S(=O)(=O)O)c4ccc1c2c43`, the viability change, negative = cytotoxic in assay [1] was 3.39% [at 19 µM]; in assay [3], 1.08% [at 19 µM]. Besides, the activity change, negative = cytotoxicity in [2] was 0.0028% [at 19 µM]; in [9] it was 4.65% [at 31.6 µM]; in assay [12], 3.52% [at 15.8 µM]; in [15], 1.53% [at 15.8 µM]. For the same compound, the activity, negative = inhibition in assay [16] is 13.5% [at 19 µM]; in assay [10], 17.9% [at 19 µM]. Further, the activation in assay [4] is 0.18% [at 19 µM]; in assay [5] it was -6.64% [at 19 µM]. Besides, in assay [11], the activity change, positive = activation is 9.26% [at 19 µM]. Moreover, the activity change, negative = cytotoxic is 2.34% [at 15.8 µM] in assay [13] and 8.14% [at 15.8 µM] in [18]. In assay [14], the cytotoxicity is -7.26% [at 15.8 µM]. Further, the cytotoxicity increase in assay [17] was -6.93% [at 15.8 µM].
In the case of `O=C(O)c1cccc(Cl)n1`, the Potency entry in assay [1], in assay [2], in [3], in assay [5], in assay [6] and in [7] was “inactive” throughout. The Potency result in assay [9], in assay [12], in [13], in [18] and in assay [15] was “inactive” in each case. Besides, in assay [8], the compound was called inactive.
Consider `Clc1cc(Cl)c(-c2c(Cl)c(Cl)cc(Cl)c2Cl)cc1Cl`, for which the Potency result in assay [1], in assay [2], in assay [3], in assay [16], in assay [5] and in assay [7] was “inactive” throughout. Moreover, the Potency result in [9], in assay [10], in [12], in assay [14], in assay [17] and in assay [15] was “inactive” in each case. For the same compound, the call in assay [8] was inactive. For the same compound, the activity change, positive = activation in assay [11] is 21.1% [at 42.5 µM].
With `CC(=O)OC1CCCCC1`, the Potency entry in assay [1], in assay [2], in [3], in [4], in assay [5] and in assay [6] was “inactive” throughout. Also, the Potency result in assay [7], in assay [9], in [10], in [12], in assay [13] and in [14] was “inactive” throughout. The Potency entry in assay [15] was “inactive”. Further, in assay [8], the compound was classed as inactive. For the same compound, the activity change, positive = activation in [11] was 5.62%.
Take `[O]=[Zr]`: the Potency result in assay [1], in assay [2], in assay [3], in assay [16], in [4] and in assay [9] was “inactive” each time. The Potency entry in assay [10], in assay [12], in assay [13], in [14], in [18] and in assay [15] was “inactive” in each case. Besides, the compound was classed as inactive in assay [8]. In addition, the activity change, positive = activation in assay [11] is 5.09%.
Take `CC1(C)C(=O)N(CO)C(=O)N1CO`: the Potency result in [1], in assay [2], in [3], in assay [5], in assay [6] and in assay [7] was “inactive” each time. Further, the Potency entry in assay [9], in [12], in assay [13], in [14], in assay [18] and in [15] was “inactive” throughout. The outcome in assay [8] was inactive.

The values above are taken from PubChem BioAssay (Tox21).
